Here are results for 25 compounds from PubChem BioAssay AID1572 (National Center for Advancing Translational Sciences (NCATS), 2009).

Results filed as inconclusive are left out. Active and inactive are the calls of the source. Calls follow the shape of the dose curve; as a rule, active = well fitted curve in either direction with a large enough effect; inconclusive = small, poorly fitted or top-dose-only effect; inactive = flat fitted curve, though single readings scatter.

The nature of the assay: Total Fluorescence Confirmation Counterscreen for Inhibitors of the Interaction of Thyroid Hormone Receptor and Steroid Receptor Coregulator 2. The conditions noted are these: Texas Red total fluorescence, TRbeta/SRC2 FP artifact counterscreen; series mostly up to 92.2 µM; total fluorescence change, both ways: at the top concentration. In a few lines: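 Flags fluorescent or light-absorbing compounds: after 5 hr at ambient temperature, 0.6 uM TRbeta LBD plus 20 nM SRC2 Texas Red (1uM T3, 5% DMSO) read at 555/632 nm; TF = S + 2P from parallel and perpendicular channels.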
Background: The purpose of a counterscreen is to sort out artefacts and off-target activity.
In the case of `O=C1CNC(=S)N1c1nc(-c2ccccc2)cs1`, the Potency is 11.2 µM [quencher] (active).
Consider `CC1=NN(c2ccc(F)cc2)C(=O)C1C(c1cccc(O)c1)c1c(C)[nH]n(-c2ccc(F)cc2)c1=O` (stereo not given), for which the “total fluorescence change, both ways” value was -16.4% (inactive).
The same measure, in the same setting: in the case of `COC(=O)/C(=C/Nc1ccc(O)cc1)[N+](=O)[O-]` it was 4.79% (inactive).
Take `COc1ccc(-c2nc(CS(=O)CC(=O)NCc3ccccn3)c(C)o2)cc1` (stereo not given): the Potency is 35.5 µM [fluorescent] (active).
On to `COn1c2c(c3c4nonc4ccc31)CCCC2`, for which the “total fluorescence change, both ways” value is 5.67% (inactive).
Consider `CCOc1cc(C(c2c(C)[nH][nH]c2=O)c2c(C)[nH][nH]c2=O)ccc1OS(=O)(=O)c1ccc(C)cc1`, for which the “total fluorescence change, both ways” value was 5.37% (inactive).
On the same count and under the same terms, as for `CN1c2ccccc2C(C)(C)C12C=Nc1c(cc(N3CCOCC3)c3ccccc13)O2` (stereo not given), the figure is 2.92% (inactive); as for `CCOC(=O)c1cnc2nc(NCc3ccc(OC)c(OC)c3)[nH]n2c1=O`, 6.28% (inactive).
For the compound `Cn1cc(/C=C2\SC(=S)N(NC(=O)c3ccccc3)C2=O)c2ccccc21`, the Potency is 70.8 µM [fluorescent] (active).
With `N/C(Cc1cccc2ccccc12)=N\OC(=O)c1cccs1`, the “total fluorescence change, both ways” value is 29.5% (inactive).
On the same count and under the same terms, as for `Cn1cc[nH]c1=S`, the figure is -0.484% (inactive).
As for `C=CCNC(=O)/C(C#N)=C\c1cc(Cl)c(OCC)c(OC)c1`, the “total fluorescence change, both ways” value was -0.935% (inactive).
Same read-out and setting: in the case of `CCCCCCN=CC1=C(O)CC(C)(C)CC1=O` it was 3.03% (inactive).
Still for that read-out and setting: as for `COc1ccccc1Nc1cc2ccccc2c(=O)[nH]1`, the figure is -10.5% (inactive).
The same measure, in the same setting: as for `COc1cc(NC(C)CCCN)c2ncccc2c1` (stereo not given), the figure is 2.44% [at 184 µM] (inactive); as for `COc1cc(C(c2c(C)[nH][nH]c2=O)c2c(C)[nH][nH]c2=O)ccc1OC(=O)c1cccc(C)c1`, 1.17% [at 184 µM] (inactive).
On to `CN(C(=S)Nc1cccnc1)c1ccc(O)cc1`, for which the “total fluorescence change, both ways” value is 5.43% (inactive).
The same measure, in the same setting: in the case of `O=c1[nH]c(Nc2ccc(F)cc2)cc2ccccc12` it was 3.63% (inactive).
For `COc1ccc(CN2C(=O)Cc3c2nc(N)c2c(N)nc(N4CCCCC4)c(C#N)c32)cc1`, the “total fluorescence change, both ways” value is 1.08% (inactive).
On the same count and under the same terms, as for `CCN(CC)S(=O)(=O)c1cccc(N=NC2=C(O)CCCC2=O)c1`, the figure is 6.08% (inactive); as for `COc1ccc(C(=O)Oc2ccc(C(c3c(C)[nH][nH]c3=O)c3c(C)[nH][nH]c3=O)cc2OC)cc1`, 6.44% [at 184 µM] (inactive); as for `Cc1[nH][nH]c(=O)c1C(c1ccc(-c2ccc(Cl)c(Cl)c2)o1)c1c(C)[nH][nH]c1=O`, 2.21% (inactive).
Regarding `O=C(O)/C=C/C(=O)Nc1ccc(OC(F)(F)F)cc1Br`, the “total fluorescence change, both ways” value was 10.6% (inactive).
Take `O=C(NNc1cc(N2CCOCC2)nc(N2CCOCC2)n1)c1ccc(Cl)c(Cl)c1`: the Potency is 39.8 µM [quencher] (active).
As for `CCOc1ccc(C2=Cc3cc(OC)c(OC)cc3C(=C(Cl)Cl)O2)cc1`, the “total fluorescence change, both ways” value was -0.317% (inactive).
